High-throughput results as filed in PubChem BioAssay.
TDP1 inh: TDP1 (human) enzyme inhibition; Potency, µM (doses to about 130 µM), for the others: top-dose activity change, negative = inhibition, most hits filed as inhibitors; actives 0.28% (n = 350,000); Q9NUW8; AID 485290; recombinant TDP1, AlphaScreen DNA substrate cleavage; further: on the % scale 0 is the no-effect control and ±100 the full control effect; nearly all actives have a fitted effect of over 40% in size
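Here, a 5' biotin and 3' phosphotyrosine-FITC DNA oligonucleotide reports Tdp1 activity: intact substrate bridges AlphaScreen beads, while cleavage leaves a 3' phosphate and drops signal. All incubations at room temperature.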
JMJD2A Tudor inh: inhibitors of human JMJD2A Tudor domain. Potency, µM (doses to about 114 µM), inactives show top-dose activity change, negative = inhibition, actives largely listed as inhibitors. actives 4.4% (n = 390,000). AlphaScreen JMJD2A-Tudor / H3K4me3 peptide binding; further: on the % scale 0 is the no-effect control and ±100 the full control effect; nearly all actives have a fitted effect of over 50% in size
G9a block: G9a (human) methyltransferase inhibition | Q96KQ7 | G9a H3K9 monomethylation, AlphaScreen, 2 h | Potency, µM (series often up to 102 µM), for the others: at the highest dose activity, negative = inhibition, actives largely listed as inhibitors | actives 8.8% (n = 350,000) | AID 504332; further: on the % scale 0 is the no-effect control and ±100 the full control effect; nearly all actives have a fitted effect of over 75% in size
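AlphaScreen detection with an anti-monomethyl H3K9 antibody quantified product after a 2 h room-temperature reaction containing 500 nM biotinylated H3K9 peptide, 20 µM SAM and 20 nM enzyme, which had been preincubated 15 min with compound.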
Sfp inh: blocks B. subtilis Sfp PPTase activity. Q9F4F7. Biochemical Sfp PPTase activity, qHTS. Potency, µM, for the others: largest response in the series, negative = inhibition, actives largely listed as inhibitors. actives 3.5% (n = 310,000). AID 1490;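 further: the enzyme is Sfp with the accession as filed and its product quenches rhodamine fluorescence; 0% = enzyme reaction without inhibitor and -100% = no enzyme wells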
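Step 1, compound plus 15 nM Sfp-PPTase, 15 min, room temperature. Step 2, add rhodamine-CoA (5 uM) and BHQ-2-YbbR (12.5 uM). Step 3, read 525/598 nm fluorescence at 0 and 30 min.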
HP1b binding inh: HP1-beta chromodomain-methylated histone interaction inhibition; actives 0.56% (n = 390,000); AlphaScreen HP1-beta / biotin-H3K9me3 peptide binding; AID 540317; P83916; Potency, µM (doses to about 114 µM), for inactives: at the top dose activity change, negative = inhibition, actives largely listed as inhibitors; further: nearly all actives have a fitted effect of over 70% in size
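AlphaScreen: HP1-beta (50 nM) preformed 30 min with biotin-H3(1-18)K9me3 peptide (50 nM) in PBS pH 7.4, 0.01% Tween-20. Compound added for 30 min at RT, then streptavidin donor/nickel chelate acceptor beads (10 ug/mL) for 30 min.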
BAZ2B block: BAZ2B (human) inhibition. Q9UIF8. AlphaScreen BAZ2B-H3K14Ac peptide displacement. Potency, µM (top dose mostly 114 µM), inactives show at the highest dose activity change, negative = inhibition, usual class: inhibitors. actives 4.4% (n = 360,000). AID 504333; further: on the % scale 0 is the no-effect control and ±100 the full control effect; nearly all actives have a fitted effect of over 60% in size
Target sequence (Q9UIF8 whole entry, looked up): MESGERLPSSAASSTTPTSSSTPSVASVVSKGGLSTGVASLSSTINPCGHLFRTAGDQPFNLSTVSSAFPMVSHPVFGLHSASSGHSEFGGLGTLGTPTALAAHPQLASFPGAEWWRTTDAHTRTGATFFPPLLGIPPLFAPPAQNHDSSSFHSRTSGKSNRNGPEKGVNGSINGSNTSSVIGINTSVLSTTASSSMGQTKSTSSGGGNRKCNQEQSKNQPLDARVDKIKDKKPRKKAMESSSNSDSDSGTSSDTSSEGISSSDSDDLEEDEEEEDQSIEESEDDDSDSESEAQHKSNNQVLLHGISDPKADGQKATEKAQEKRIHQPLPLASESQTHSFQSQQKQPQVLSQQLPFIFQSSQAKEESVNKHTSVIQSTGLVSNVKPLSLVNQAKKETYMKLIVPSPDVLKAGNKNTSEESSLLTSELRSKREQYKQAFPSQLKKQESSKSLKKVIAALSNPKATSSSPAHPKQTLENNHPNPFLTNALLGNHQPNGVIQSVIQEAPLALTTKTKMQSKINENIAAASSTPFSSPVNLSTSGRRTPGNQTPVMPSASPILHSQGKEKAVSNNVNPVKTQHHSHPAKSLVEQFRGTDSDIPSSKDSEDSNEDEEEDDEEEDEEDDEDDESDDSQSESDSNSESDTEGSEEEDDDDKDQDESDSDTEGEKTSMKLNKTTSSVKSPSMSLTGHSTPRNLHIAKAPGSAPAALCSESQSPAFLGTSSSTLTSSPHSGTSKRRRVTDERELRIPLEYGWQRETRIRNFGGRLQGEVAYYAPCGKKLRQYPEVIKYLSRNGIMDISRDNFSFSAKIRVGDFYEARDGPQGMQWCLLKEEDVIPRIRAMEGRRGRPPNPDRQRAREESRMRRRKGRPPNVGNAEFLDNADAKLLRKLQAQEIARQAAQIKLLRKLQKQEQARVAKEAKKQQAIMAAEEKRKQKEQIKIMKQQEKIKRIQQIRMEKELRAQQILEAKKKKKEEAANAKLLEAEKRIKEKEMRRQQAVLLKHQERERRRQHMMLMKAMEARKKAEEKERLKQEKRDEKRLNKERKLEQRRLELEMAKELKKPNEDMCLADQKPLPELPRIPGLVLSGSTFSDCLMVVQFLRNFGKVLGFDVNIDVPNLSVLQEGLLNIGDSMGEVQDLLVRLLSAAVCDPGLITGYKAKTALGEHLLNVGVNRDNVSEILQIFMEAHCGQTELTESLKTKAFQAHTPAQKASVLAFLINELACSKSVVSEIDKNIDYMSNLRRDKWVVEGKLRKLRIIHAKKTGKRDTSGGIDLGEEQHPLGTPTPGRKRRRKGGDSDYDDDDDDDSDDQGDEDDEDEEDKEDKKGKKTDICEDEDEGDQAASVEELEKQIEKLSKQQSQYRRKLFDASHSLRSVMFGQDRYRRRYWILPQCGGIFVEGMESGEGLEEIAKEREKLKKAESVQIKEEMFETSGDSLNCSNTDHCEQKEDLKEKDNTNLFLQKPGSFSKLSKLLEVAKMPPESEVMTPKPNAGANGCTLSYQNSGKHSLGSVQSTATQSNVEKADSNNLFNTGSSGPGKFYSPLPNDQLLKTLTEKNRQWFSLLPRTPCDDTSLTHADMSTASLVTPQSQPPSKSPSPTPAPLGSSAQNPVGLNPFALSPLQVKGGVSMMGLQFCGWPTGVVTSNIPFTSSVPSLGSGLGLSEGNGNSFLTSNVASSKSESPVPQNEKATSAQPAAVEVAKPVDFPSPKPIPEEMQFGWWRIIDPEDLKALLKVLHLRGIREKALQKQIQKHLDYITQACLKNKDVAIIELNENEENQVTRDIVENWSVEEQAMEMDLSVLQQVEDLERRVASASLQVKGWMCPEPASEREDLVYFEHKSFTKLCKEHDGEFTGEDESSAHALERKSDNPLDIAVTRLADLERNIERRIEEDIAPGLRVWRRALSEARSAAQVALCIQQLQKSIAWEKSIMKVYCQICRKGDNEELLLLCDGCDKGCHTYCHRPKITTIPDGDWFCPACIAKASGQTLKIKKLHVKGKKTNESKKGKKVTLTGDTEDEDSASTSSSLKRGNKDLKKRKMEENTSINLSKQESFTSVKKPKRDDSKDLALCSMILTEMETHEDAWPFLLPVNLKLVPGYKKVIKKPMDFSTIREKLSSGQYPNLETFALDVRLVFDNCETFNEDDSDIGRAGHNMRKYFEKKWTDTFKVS
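AlphaScreen luminescence quantifies BAZ2B engagement of H3K14Ac peptide; the protein and biotinylated peptide are both at 50 nM final, buffer PBS pH 7.4 with 0.01% Tween-20, all steps at room temperature.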
* hit, by the source's call; u = inconclusive; x = no result given; [ ] = another dose, or the depositor's remark. A selection: hits, their analogues and other compounds. The true share with any hit is near 12%. The call rests on the fitted dose curve; in most records, active means well fitted curve in the direction sought with a large enough effect; inconclusive means small, poorly fitted or top-dose-only effect, or another doubt; inactive means no such curve, though single readings can be large; an effect the other way counts as inactive or inconclusive. Potency means the concentration at half of the fitted maximal effect.

SMILES	TDP1 inh	JMJD2A Tudor inh	G9a block	Sfp inh	HP1b binding inh	BAZ2B block
CC#CCN1c2ccccc2[C@]23C[C@@H](C(=O)OC)N(S(=O)(=O)c4c(C)noc4C)C2=NC(C(=O)OC)=C(C(=O)OC)[C@H]13	5.9%[12.3 µM]	x	x	15.5%	x	x
Cc1nn(-c2ncc(C(F)(F)F)cc2Cl)c(=O)n1-c1c(F)cccc1F	3.6%	-11.0%	79.4µM*	16.3%	28.9%	-17.1%
Fc1ccc(-[n+]2nc(Nc3ccccc3)sc2-c2c3ccccc3cc3ccccc23)cc1	x	15.8µM*	11.2µM*	44.7µM*	u	5.01µM*
Cc1oc(-c2ccccc2Cl)nc1CS(=O)(=O)CC(=O)NCCN1CCOCC1	x	-12.7%	2.8%	8.9%	35.5%	7.9%
NCc1ccccc1CC(=O)N[C@@H]1C(=O)N2C(C(=O)O)=C(CSc3nnnn3CC(=O)O)CS[C@@H]12	10µM*	x	-6.7%[21.5 µM]	u	x	x
C=C/C(C)=C/[C@@]1(C)SC(=O)C(C)=C1O	u	x	2.6%[12.7 µM]	x	x	x
CC(C)OCC(O)CN1CCC(Cc2ccccc2)CC1 (stereo unspecified)	0.9%	15.6%	-3.2%	5.6%	54.7%	-18.7%
Cc1nc2c(ncn2-c2ccccc2)c(=O)n1NC(=O)CN1CCCCC1	3.7%	12.4%	13.0%[59 µM]	10.9%	46.6%	-1.1%
CCc1ccc(C(=O)c2cn(CC(=O)Nc3ccc(Cl)cc3)c3cc4c(cc3c2=O)OCO4)cc1	1.3%	-8.9%	4.7%[59 µM]	x	25.2%	-10.9%
Cc1ccc(N(CCC#N)C(=O)COC(=O)c2cc(C)no2)cc1	x	-13.1%	22.4µM*	x	14.4%	10.5%
CCOC(=O)C1=C(C)OC(N)=C(C#N)C1c1c(C)nn(-c2ccccc2)c1Cl (stereo unspecified)	5.2%	u	u	56.2µM*	44.3%	-10.7%
O=C(CSc1nc2ccccc2[nH]1)c1ccccc1F	9.1%	-6.8%	-6.1%	1.3%	12.3%	2.2%
S=C(Nc1cccnc1)NC1CCCC1	5.3%	-24.0%	15.8µM*	-4.8%	-13.6%	2.6%
COc1cccc(C(NC(C)=O)c2ccc3cccnc3c2O)c1 (stereo unspecified)	x	56.2µM*	u	12.1%	-1.3%	17.8µM*
C=CCN(CC=C)C(=O)c1cccc(OC2CCN(CC(C)(C)C)CC2)c1	x	5.8%	x	-14.0%	38.0%	4.9%
O=C(Nc1ccc(C(=O)OCc2cc(=O)n3c4c(sc3n2)CCCC4)cc1)c1ccccc1	3.8%	-6.0%	17.4%[59 µM]	x	12.0%	-2.4%
Cc1cc(C)n(-c2cc(-n3nc(C)cc3C)ncn2)n1	5.1%	-0.6%	u	-2.3%	46.6%	6.7%
Cc1nc2cnc(N3CCOCC3)nc2n(Cc2ccc(F)cc2)c1=O	x	x	-1.1%[0.501 µM]	24.2%	x	x
COc1ccc(CNc2cc([N+](=O)[O-])ccc2OC)cc1	-5.2%	-16.3%	19.6%[0.501 µM]	-19.2%	48.6%	4.5%
Cc1ccc(C(=O)C2=C(O)C(=O)N(Cc3cccnc3)C2c2cccc(Oc3ccccc3)c2)o1 (stereo unspecified)	x	-29.9%	x	x	12.6%	x
CCN(CC(=O)Nc1cc(S(=O)(=O)N2CCOCC2)ccc1C)Cc1ccccc1	0.0%	-1.4%	-32.0%	x	17.0%	4.5%
Cc1ccc(OCc2n[nH]c(=S)n2-c2ccc(Br)cc2)cc1	x	-35.0%	2.4%[0.501 µM]	15.8%	2.2%	-33.2%
O=[N+]([O-])c1cc(S(=O)(=O)N2CCOCC2)ccc1NS(=O)(=O)c1ccccc1	0.4%	-10.3%	x	x	30.6%	x
CCN(C(=O)CSc1nc2ccccc2o1)c1c(N)n(Cc2ccccc2)c(=O)[nH]c1=O	x	-11.0%	7.08µM*	x	10.6%	9.5%
O=c1c(-c2n[nH]c(=S)n2-c2ccccc2)cccn1Cc1cccc(Cl)c1	2.9%	28.2µM*	3.55µM*	12.8%	10.6%	-17.2%
SMILES	TDP1 inh	JMJD2A Tudor inh	G9a block	Sfp inh	HP1b binding inh	BAZ2B block
CCN(CC)c1ccc(/C=N/N2CCOCC2)c(O)c1	2.4%	-25.5%	u	-13.0%	5.6%	-34.1%
COc1ccc2oc(C(=O)Nc3nc(-c4ccccn4)cs3)c(C)c2c1	5.3%	-22.3%	50.1µM*	x	9.7%	-0.2%
Cc1ccc(NC(=O)c2oc3ccccc3c2NC(=O)C2CCCCC2)cc1	-1.3%	79.4µM*	31.6%[59 µM]	x	83.9%	20.7%
COc1ccc(CN(Cc2cccn2C)C(=O)c2cc3cc(OC)ccc3[nH]2)cc1	6.5%	u	50.1µM*	4.6%	-31.1%	u
Cc1ccc(Cc2c(C)nc3nc(SCC(=O)NCCCN4CCCCCC4)nn3c2C)cc1	-12.4%[0.0935 µM]	-30.3%	35.5µM*	-6.0%	-23.4%	u
COc1ccc(C(=O)c2cn(Cc3ccccc3F)c3ccc(F)cc3c2=O)cc1	5.8%	-21.9%	-9.1%[59 µM]	x	21.0%	79.4µM*
Cc1[nH]nc2c1C1(C(=O)N(Cc3ccc(Cl)cc3)c3ccccc31)C(C#N)=C(N)O2 (stereo unspecified)	6.2%	u	50.1µM*	-6.1%	7.2%	-11.9%
COc1ccccc1C(CCN(Cc1ccccc1)C(C)=O)c1ccco1 (stereo unspecified)	11.6%	-22.3%	20.7%[12.7 µM]	56.2µM*	25.2%	u
Cc1ccc(-n2c(C)cc(C=C3C(=O)N(C)C(=O)N(C)C3=O)c2C)cc1	x	-10.4%	x	x	5.5%	x
CC(=O)N(Cc1ccc(F)cc1)C1=C(NCc2ccccc2)C(=O)c2ccccc2C1=O	9.4%	56.2µM*	12.6µM*	-2.6%	u	44.7µM*
